Measured values published in PubChem BioAssay.
Active and inactive are the calls of the source.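 Rule for the calls, unless noted: active = inhibition above 20% together with a positive visual image hit; inconclusive = visual image hit but inhibition not above 20%; inactive = no visual image hit.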

Assays:
[1] = inhibitors of TNFa-induced NFkB p65 translocation, primary screen, imaging, HUVEC, MLSMR starter and 10KST1 sets (AID 438); details: HUVEC TNFa-induced p65 nuclear translocation; cell count: measured here: nuclei count (cytotoxicity indicator), at 2.08 µM; inhibition: at 2 µM, stronger effect = higher value, 0% TNFa-plus-vehicle, 100% no-TNFa wells;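 note: compound added about 3h40 before a 20 min TNFalpha stimulation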;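 for inhibition: signal is the nuclear over cytoplasmic p65 intensity ratio per well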
[2] = reduction of polyQ htt aggregates in cells – imaging, exon1htt(103Q)mCFP cells, high-content imaging, primary screen (AID 483;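 active = visual image review flags a hit and inhibition of aggregation exceeds 20%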;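 note: compound exposure lasted 3 days before fixation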;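 for nuclei count: percent of the per-plate median nuclei count of sample wells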); details: exon1htt(103Q)mCFP cell line, aggregate imaging, at 2 µM; inhibition of aggregation: stronger effect = higher value; nuclei count: measured here: cell count, toxicity
[3] = endothelial E-selectin expression blockers – imaging, HUVEC, immunofluorescence, MLSMR starter and 10KST1 sets, primary screen (AID 487;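 active = visually confirmed hit in the image check and inhibition above 20%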;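 for inhibition: signal is fraction of cell area covered by stained E-selectin grains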;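 for nuclei count: 100% = median nuclei count of all wells on the same plate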); details: HUVEC TNFalpha-induced E-selectin immunofluorescence imaging, at 2 µM; inhibition: stronger effect = higher value; nuclei count: measured here: cell number, toxicity
[4] = target: Voltage-gated potassium channel subunit beta-2 (Rattus norvegicus) (UniProt P62483); assay: inhibitors of rat Kvbeta2 reductase activity – biochemical, NADPH fluorescence, primary screen (AID 622;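 active = fluorescence slope higher than the sample average by over 3 SD, cut at about -0.22 in these data, passing the limit was not always enough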;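 note: slope of raw intensity against log time taken from 70 to 1610 s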); details: recombinant KvBeta, 4-cyanobenzaldehyde reduction, at 10 µM, stronger effect = higher value
Sequence of Voltage-gated potassium channel subunit beta-2 (Rattus norvegicus) (P62483 whole entry, looked up): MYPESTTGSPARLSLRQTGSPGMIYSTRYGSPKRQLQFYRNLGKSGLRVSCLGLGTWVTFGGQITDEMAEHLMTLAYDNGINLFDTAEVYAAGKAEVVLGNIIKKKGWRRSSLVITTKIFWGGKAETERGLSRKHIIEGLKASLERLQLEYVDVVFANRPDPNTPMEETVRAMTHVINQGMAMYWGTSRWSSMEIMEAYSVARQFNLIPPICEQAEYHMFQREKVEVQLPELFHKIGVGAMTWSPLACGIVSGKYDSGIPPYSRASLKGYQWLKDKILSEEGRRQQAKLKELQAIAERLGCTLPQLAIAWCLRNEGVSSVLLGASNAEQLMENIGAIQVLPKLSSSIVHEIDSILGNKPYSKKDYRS

[5] = target: Voltage-gated potassium channel subunit beta-2 (Rattus norvegicus) (UniProt P62483); assay: enhancers of rat Kvbeta2 NADPH turnover – biochemical, NADPH fluorescence, primary screen (AID 623;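 active = NADPH fluorescence slope more negative than the mean of all samples by about 3 SD, 99.7% confidence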;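 note: fluorescence intensity change per second fitted from 20 to 320 s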); details: Recombinant KvBeta, NADPH fluorescence decrease slope, 10 min; at 10 µM; stronger effect = lower value
[6] = target: Alpha-2C adrenergic receptor (Homo sapiens) (UniProt P18825); assay: compounds altering alpha2C-coupled GIRK flux – cell-based, HEK293 alpha2C/GIRK1/2, thallium flux, primary screen (AID 624;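 active = fluorescence slope after compound addition differing from the mean of all screened samples at 99.7% confidence, in either direction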;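 note: slope of fluorescence ratio to pre-addition baseline per second over 15 to 24 s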); details: thallium flux BTC fluorescence, at 10 µM, actives lie on both sides
Sequence of Alpha-2C adrenergic receptor (Homo sapiens) (P18825 whole entry, looked up): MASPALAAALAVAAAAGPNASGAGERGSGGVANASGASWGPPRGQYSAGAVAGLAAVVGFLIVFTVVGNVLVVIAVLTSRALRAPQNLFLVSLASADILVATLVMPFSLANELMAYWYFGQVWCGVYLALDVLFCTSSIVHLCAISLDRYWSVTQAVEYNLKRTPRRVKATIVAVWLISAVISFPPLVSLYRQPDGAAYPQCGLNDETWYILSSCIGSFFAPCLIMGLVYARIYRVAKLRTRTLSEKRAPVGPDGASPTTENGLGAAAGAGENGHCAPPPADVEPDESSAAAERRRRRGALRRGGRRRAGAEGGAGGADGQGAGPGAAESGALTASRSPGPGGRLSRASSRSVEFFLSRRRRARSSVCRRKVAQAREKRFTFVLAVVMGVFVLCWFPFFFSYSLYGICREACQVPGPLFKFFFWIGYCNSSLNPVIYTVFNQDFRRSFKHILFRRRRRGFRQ

[7] = blockers of RIG-like receptor reporter activation – cell-based, Sendai virus stimulus, luciferase, 10K MLSCN set, TLR/RLR signaling modifier project, primary screen (AID 602276;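 active = inhibition at or above 50% at 10 µM; inactive = inhibition below 50%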;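 note: firefly luciferase from ISG56 promoter only with Renilla not read in this screen; 0% = Sendai virus plus DMSO and 100% = medium plus DMSO without virus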); details: HEK293 RL24 IRF3 luciferase reporter, at 10 µM, stronger effect = higher value
[8] = TLR3 IRF3 reporter activation blockers – cell-based, poly I:C stimulus, luciferase, 10K MLSCN set, primary screen (AID 602277;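 active = inhibition of the reporter signal at or above 50%; inactive = inhibition below 50%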); details: HEK293-TLR3 RL24 IRF3 luciferase reporter, at 10 µM, stronger effect = higher value

| Compound | cell count [1] | inhibition [1] | inhibition of aggregation [2] | nuclei count [2] [%] | inhibition [3] | nuclei count [3] [%] | fluorescence slope [4] | NADPH fluorescence slope [5] | slope [6] | inhibition [7] | inhibition [8] |
| --- | --- | --- | --- | --- | --- | --- | --- | --- | --- | --- | --- |
| Cc1cc(C(F)(F)F)nn1Cc1ccc(C(=O)NCc2ccco2)o1 | 597 | -2.1% (inactive) | 2% (inactive) | 106 | -36% (inactive) | 108 | -0.568 (inactive) | -2.7e-05 (inactive) | 0.00427 (inactive) | -1.39% (inactive) | -36.9% (inactive) |
| CC(=O)Nc1ccc(S(=O)(=O)N2CCC(c3nc4ccccc4[nH]3)CC2)cc1 | 232 | 0% (inactive) | 14.3% (inactive) | 93.3 | 17.7% (inactive) | 84.3 | -0.584 (inactive) | -6.2e-05 (inactive) | 0.00595 (inactive) | 7.22% (inactive) | 17.6% (inactive) |
| Cc1ccc(NC(=O)c2cc(S(=O)(=O)N3CCC4(CC3)OCCO4)ccc2F)cc1 | 369 | -3.3% (inactive) | 12.5% (inactive) | 102 | -43.7% (inactive) | 108 | -0.441 (inactive) | 3.1e-05 (inactive) | 0.0033 (inactive) | -8.15% (inactive) | -22.3% (inactive) |
| Cn1c(SCC(=O)Nc2cccc3ccccc23)nc(O)cc1=O | 548 | -0.9% (inactive) | -2.1% (inactive) | 113 | 17.2% (inactive) | 120 | -0.42 (inactive) | -4.6e-05 (inactive) | 0.00441 (inactive) | 11.6% (inactive) | 15.1% (inactive) |
| CC1CN(C(=O)CSc2nnc(-c3ccc(Cl)cc3)n2C)CC(C)O1 (centres undefined) | 345 | 1.1% (inactive) | -13.2% (inactive) | 91.5 | -122% (inactive) | 124 | -0.275 (inactive) | -3.8e-05 (inactive) | 0.00669 (inactive) | -5.39% (inactive) | -17.3% (inactive) |
| CCOc1ccc(C(=O)Nc2ccc(N3CCN(C)CC3)cc2)cc1Br | 434 | 3.4% (inactive) | 0.4% (inactive) | 95.5 | 6.4% (inactive) | 89.5 | -0.571 (inactive) | -3.6e-05 (inactive) | 0.00342 (inactive) | -15.1% (inactive) | -22.4% (inactive) |
| CC1CCCN(C(=O)c2cc(F)c(F)cc2Cl)C1 (centres undefined) | 888 | -1.3% (inactive) | 39.2% (inactive) | 88.6 | -25.2% (inactive) | 94 | -0.617 (inactive) | -3.8e-05 (inactive) | 0.00409 (inactive) | 2.92% (inactive) | 7.68% (inactive) |
| Cc1cccc(C(OC(=O)c2ccco2)C(=O)NCc2ccccc2)n1 (centres undefined) | 724 | -15.3% (inactive) | -7.2% (inactive) | 104 | -79.6% (inactive) | 106 | -0.478 (inactive) | -1.3e-05 (inactive) | 0.00475 (inactive) | -5.03% (inactive) | 21.1% (inactive) |
| CCOC(=O)c1cc(C(C)(C)C)oc1CN | 667 | -1% (inactive) | 1.2% (inactive) | 98.7 | -1.1% (inactive) | 102 | -0.495 (inactive) | -4.4e-05 (inactive) | 0.00475 (inactive) | 15.2% (inactive) | 21.7% (inactive) |
| O=C(NC1=NCCS1)NC12CC3CC(CC(C3)C1)C2 | 357 | -3.3% (inactive) | 6.6% (inactive) | 96.6 | -52.9% (inactive) | 101 | -0.598 (inactive) | -3.4e-05 (inactive) | 0.00362 (inactive) | -1.24% (inactive) | 12.2% (inactive) |
| COc1ccc(/C=N/n2cc(-c3ccc(OC)cc3)nc2N)cc1 | 351 | 10.9% (inactive) | 2.2% (inactive) | 107 | 6.3% (inactive) | 117 | -0.246 (inactive) | 1.1e-05 (inactive) | 0.00586 (inactive) | 8.24% (inactive) | 2.92% (inactive) |
| O=C(Cn1ncc2c1-c1ccccc1OC2)N1CCN(c2ccccn2)CC1 | 631 | -1.1% (inactive) | -24.9% (inactive) | 131 | -55.8% (inactive) | 111 | -0.587 (inactive) | -5.3e-05 (inactive) | 0.00617 (inactive) | 3.72% (inactive) | 26.9% (inactive) |
| O=C(Nc1ccc2c(c1)OCO2)OCc1ccccc1 | 449 | 1.6% (inactive) | -6% (inactive) | 101 | 8.4% (inactive) | 101 | -0.439 (inactive) | -5.5e-05 (inactive) | 0.0049 (inactive) | -47.7% (inactive) | -107% (inactive) |
| CC(=O)Nc1ccc(S(=O)(=O)NCC(C)NS(=O)(=O)c2ccc(NC(C)=O)cc2)cc1 (centres undefined) | 572 | -9.7% (inactive) | 18.1% (inactive) | 76 | -204% (inactive) | 95.1 | -0.442 (inactive) | 4.4e-05 (inactive) | 0.0079 (inactive) | -11.9% (inactive) | -13.4% (inactive) |
